Compounds with a hit are over-represented: about 7.6% of the library has one in this group of screens.
SW480 rereplic: DNA re-replication induction in SW480 cells; SW480 DNA re-replication, Hoechst DNA content imaging, 48 h; Potency, µM (highest dose often 46.1 µM), for the others: at the highest dose re-replication activation, hits mostly activators; actives 1.8% (n = 340,000); further: potency means the concentration at half of the fitted maximal effect; % of control where 0% means no effect; nearly all actives have a fitted effect of over 55% in size
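Hoechst fluorescence of nuclei (405 nm excitation, 500-530 nm emission) measured by plate-scanning imager after 48 hr compound exposure at 37 C; re-replication scored as increased number of nuclei with elevated intensity.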
hERG WT inh: blocks the wildtype human KCNH2 potassium channel; actives 0.37% (n = 340,000); AID 720551; Q12809; U2OS, BacMam KCNH2, thallium flux FluxOr; stronger effect = lower value; activity change, % at 1.84 µM;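 active means maximum activity change below -70%; inconclusive means maximum activity change between -70% and -50%; inactive means maximum activity change above -50%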; further: on the % scale 0 is the no-effect control and ±100 the full control effect
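U2OS cells transduced with wild-type KCNH2 virus are loaded with FluxOr dye for 45 min, and thallium flux is measured in kinetic reads before and after stimulation buffer. Rate constants are normalized to DMSO controls.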
KB-V1 MDR tox: kills drug-selected multidrug resistant KB-V1 cells. KB-V1 MDR cells viability, CellTiter-Glo, 72 h. actives 3.4% (n = 400,000). Potency, µM (series often up to 46.1 µM), usual class: cytotoxic. AID 1347076; further: potency means the concentration at half of the fitted maximal effect; on the % scale 0 is the no-effect control and ±100 the full control effect; nearly all actives have a fitted effect of over 60% in size
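In this primary screen, KB-V1 cells overexpressing P-gp are incubated with library compounds (lowest to highest concentration) for 72 h at 37 degrees C before a luminescent ATP viability read.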
KB-3-1 cytotox: kills parental KB-3-1 adenocarcinoma cells; KB-3-1 viability, CellTiter-Glo ATP luminescence, 72 h; Potency, µM (doses to about 46.1 µM), actives largely listed as cytotoxic; actives 1.4% (n = 400,000); further: potency means the concentration at half of the fitted maximal effect; on the % scale 0 is the no-effect control and ±100 the full control effect; nearly all actives have a fitted effect of over 60% in size
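72 h, 37 °C compound treatment of KB-3-1 parental cells; CellTiter-Glo added, 10 min, luminescence read. Data corrected against DMSO-only plates and normalized before curve fitting.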
KCNH2 3.1 inh: KCNH2 3.1 (human) potassium channel inhibition | U2OS KCNH2 3.1, thallium flux FluxOr; stronger effect = lower value | activity change, % (tested at about 1.8 µM) | actives 0.95% (n = 340,000);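 active means maximum activity change below -70%; inconclusive means maximum activity change from -70% to -50%; inactive means maximum activity change above -50%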;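 further: thallium influx rate constant from kinetic fluorescence after stimulation buffer; on the % scale 0 is the no-effect control and ±100 the full control effect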
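Thallium flux read-out: FluxOr dye with Red40 quencher in HBSS/HEPES, 45 min at RT. Rate constants from kinetic reads were normalized to positive and negative DMSO controls. Cells: U2OS virally expressing the 3.1 isoform.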
MCF10A rereplic: DNA re-replication induction in MCF 10a cells; MCF 10A DNA re-replication, Hoechst nuclear intensity, 48 h; actives 2.9% (n = 350,000); Potency, µM (doses to about 46.1 µM), inactives show top-dose activity, positive = re-replication, hits mostly activators; further: potency means the concentration at half of the fitted maximal effect; % of control where 0% means no effect; nearly all actives have a fitted effect of over 50% in size
An asterisk follows results filed as active; i = inactive; ? = inconclusive; · = no result shown. Unless noted, the call rests on the fitted dose curve; in most records, active means well fitted curve in the direction sought with a large enough effect; inconclusive means small, poorly fitted or top-dose-only effect, or another doubt; inactive means no such curve, though single readings can be large; an effect the other way counts as inactive or inconclusive.

SMILES | SW480 rereplic | hERG WT inh | KB-V1 MDR tox | KB-3-1 cytotox | KCNH2 3.1 inh | MCF10A rereplic
c1ccc(COc2cccc(CN3CCN(c4ccccn4)CC3)c2)cc1 | ? | 1 | 18µM* | i | -15 | ?
CCc1ccc(NC(=O)c2sc3nc4n(c(=O)c3c2C)CCC4)cc1 | ? | 8 | i | i | -91* | -1%
CN(CC(=O)Nc1cccc(F)c1)C(=O)c1cccc2ccccc12 | -3% | -4 | 18µM* | i | -3 | 12%
Cc1cccc(OCC(=O)Nc2ccc(N3CCN(S(C)(=O)=O)CC3)cc2)c1C | -4% | -5 | i | i | -7 | 2%
COc1cc2nc(Nc3ccc(C)c(C)c3)nc(N)c2cc1OC | ? | 2 | i | i | -11 | ?
COc1ccc(CCNC(=O)CSc2nnnn2-c2cccc(C(C)=O)c2)cc1OC | · | · | i | ? | · | ·
CCOC(=O)c1c(-c2ccccc2)csc1NC(=O)/C(C#N)=C/c1ccc(OC)c(OC)c1 | 2% | -1 | i | i | -3 | ?
Cc1ccc(-c2cc(C(=O)N(Cc3ccc(C(C)(C)C)cc3)Cc3ccco3)no2)cc1 | · | · | i | i | · | ·
CCOc1cc(-c2cc(-c3ccc(C)o3)nc(N)c2C#N)ccc1O | ? | 30 | 23µM* | ? | -11 | ?
CCCCCc1c(CC)ncn1CCc1ccccc1OC | · | · | ? | 16µM* | · | ·
CC(C)=CCc1c2c(c3occ(-c4ccc(O)c(O)c4)c(=O)c3c1O)C=CC(C)(C)O2 | 15% | 8 | i | ? | 4 | 9.2µM*
O=C(N/N=C/c1cn(-c2ccccc2)nc1-c1cccnc1)c1cccnc1 | 1% | 22 | i | i | 6 | -8%
c1ccc(CCNc2ccnc3cc4ccccc4cc23)cc1 | 16µM* | 11 | 8.2µM* | 18µM* | -7 | 16µM*
CC(NC(=O)C(=O)N1CCCCC1)C(c1cccs1)N1CCN(c2ccccc2F)CC1 (centres undefined) | -7% | -1 | i | i | -9 | -1%
COc1ccc(S(=O)(=O)N2CCCC2CNC(=O)C(=O)NCCc2ccccc2)cc1 (centres undefined) | ? | 8 | 4.6µM* | 8.2µM* | -4 | ?
CCN(Cc1ccccc1)C(=O)c1[nH]c2ccc(OC)cc2c1C | 1% | 12 | i | i | 1 | 13%
O=C(Nc1ccccc1)c1cccc2c(=O)c3c([nH]c12)CCCC3 | · | · | i | i | · | ·
CCOC(=O)C1=C(C)N=c2s/c(=C\c3ccc(OCC(=O)O)c(OC)c3)c(=O)n2C1c1ccc(OC)cc1 (centres undefined) | -1% | 6 | i | i | 2 | 23µM*
CCSc1nc2n(n1)C(c1cccc(F)c1)C1=C(CCCC1=O)N2 (centres undefined) | -6% | 27 | 13µM* | i | -5 | -1%
CCOc1ccc(NS(=O)(=O)c2ccc(OCC(=O)N3CCCC3)cc2)cc1 | 1% | -27 | i | i | -8 | 1%
COc1nc(N2CCCCCC2)nc(N2CCCCCC2)n1 | 19% | -3 | 15µM* | ? | -2 | 18µM*
CCCCNc1c(-c2cccc(-c3ccc(OC)cc3)c2)nc2cc(C)ccn12 | ? | -16 | ? | ? | -38 | 23µM*
CCc1noc(C)c1C(=O)OCC(=O)N1CCc2ccccc21 | -1% | -4 | i | i | 1 | 0%
O=C(CCCc1ccccc1)NCCS(=O)(=O)N1CCN(c2ccccc2F)CC1 | -7% | -16 | ? | i | 4 | 9%
CCN=C(NS(=O)(=O)c1ccc(Br)cc1)c1ccc(Cl)cc1 | -73% | -10 | ? | i | 13 | 1.8µM*
Cc1ccnn1CCC(=O)O | -8% | -6 | i | i | 4 | 1%
Cn1nnnc1SCc1ccc(C(=O)Nc2nccs2)cc1 | -3% | -4 | i | i | -25 | ?
N=c1c(C(=O)NCC2CCCO2)cc2c(=O)n3ccccc3nc2n1Cc1ccc(F)cc1 (centres undefined) | 18µM* | -15 | i | i | -27 | 9.2µM*

Compound activity (PubChem BioAssay)
